Several values for one entry are separate records, joined by “and”; a condition that tells them apart may be missing. Equal values may be shown once. Some structures have more than one record in an assay (separate samples or runs), and their calls can disagree. Activity calls are given as the source filed them. The calls were made as follows: active = hit-call score of the fitted dose curve at least 0.9, where 1 is the maximum; inactive = score below 0.9.
What was measured:
[1] = ATG_PXRE_CIS: Attagene CIS-FACTORIAL HepG2 Assay for human Pregnane X Receptor Element (PXRE) (AID 2282957); conditions: HepG2 Attagene CIS-FACTORIAL PXRE reporter, mRNA; actives raise or lower the signal
How it was run: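 Fluorescent capillary electrophoresis of amplified reporter cDNA gave the signal, collected 24 h after dosing HepG2 cells that held transfected cis-element reporter constructs.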

[2] = ATG_PPRE_CIS: Attagene CIS-FACTORIAL HepG2 Assay for human Peroxisome Proliferator-activated Response Element (PPRE) (AID 2282958); conditions: HepG2 PPRE cis-element reporter, Attagene transcription factor profiling; actives raise or lower the signal
How it was run: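 HepG2, transient MRTU transfection (cis promoter elements, endogenous TFs). 24 h dosing. RNA → oligo(dT) RT → PCR → 6-FAM primer extension → HpaI digest → CE. Bidirectional fit vs DMSO.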

[3] = ATG_RORE_CIS: Attagene CIS-FACTORIAL HepG2 Assay for human RAR-related Orphan Receptor Element (RORE) (AID 2282959); conditions: HepG2 Attagene cis-factorial RORE reporter, mRNA; actives raise or lower the signal
How it was run: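 Transient MRTU transfection of human HepG2 liver cells (FuGene 6); 24 h compound exposure; TriZol RNA, oligo(dT) RT, PCR, FAM labeling, HpaI cut, CE fragment analysis. DMSO = negative control/baseline.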

[4] = ATG_Sox_CIS: Attagene CIS-FACTORIAL HepG2 Assay for human SRY-box transcription factor (SOX) (AID 2282960); conditions: HepG2 Attagene cis-factorial SOX reporter, mRNA; actives raise or lower the signal
How it was run: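 Endogenous factor activity in human liver HepG2 cells carrying transfected cis-regulated reporter units. RNA taken 24 h post-dose, reverse-transcribed, PCR-amplified and sized by capillary electrophoresis. Gain or loss of signal fitted relative to DMSO.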

[5] = molecular target: Transcription factor Sp1 (Homo sapiens) (UniProt P08047); experiment: ATG_Sp1_CIS: Attagene CIS-FACTORIAL HepG2 Assay for human Specificity Protein 1 (Sp1) (AID 2282961); conditions: HepG2 Sp1 cis-reporter transcription, actives raise or lower the signal
Sequence of Transcription factor Sp1 (Homo sapiens) (P08047 whole entry, looked up): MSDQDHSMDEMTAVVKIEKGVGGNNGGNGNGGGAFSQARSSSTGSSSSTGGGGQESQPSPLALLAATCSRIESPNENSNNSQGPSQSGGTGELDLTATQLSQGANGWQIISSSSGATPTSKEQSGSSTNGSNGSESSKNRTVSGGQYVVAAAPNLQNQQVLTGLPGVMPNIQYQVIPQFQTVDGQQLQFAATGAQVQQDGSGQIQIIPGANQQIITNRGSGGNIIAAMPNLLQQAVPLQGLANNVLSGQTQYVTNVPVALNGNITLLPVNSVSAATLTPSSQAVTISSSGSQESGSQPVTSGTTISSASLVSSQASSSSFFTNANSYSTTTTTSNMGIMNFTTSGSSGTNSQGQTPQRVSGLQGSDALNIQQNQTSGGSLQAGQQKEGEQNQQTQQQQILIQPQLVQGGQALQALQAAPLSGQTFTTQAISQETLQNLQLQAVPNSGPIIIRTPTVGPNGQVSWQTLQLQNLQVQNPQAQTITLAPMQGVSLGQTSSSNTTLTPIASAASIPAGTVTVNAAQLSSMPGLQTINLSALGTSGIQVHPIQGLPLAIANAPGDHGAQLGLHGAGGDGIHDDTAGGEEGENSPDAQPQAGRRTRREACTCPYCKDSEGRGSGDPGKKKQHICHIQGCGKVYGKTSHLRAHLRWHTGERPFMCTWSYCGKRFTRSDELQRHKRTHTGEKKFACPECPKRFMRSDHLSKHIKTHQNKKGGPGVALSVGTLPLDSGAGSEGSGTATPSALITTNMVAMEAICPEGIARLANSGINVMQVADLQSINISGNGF
How it was run: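 Transient MRTU-transfected HepG2, 24 h compound exposure. Total RNA → oligo(dT) RT → PCR of reporter → 6-FAM primer extension → HpaI digest → CE. Endpoint fitted both directions vs DMSO.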

[6] = molecular target: Signal transducer and activator of transcription 3 (Homo sapiens) (UniProt P40763); experiment: ATG_STAT3_CIS: Attagene CIS-FACTORIAL HepG2 Assay for human Signal Transducer and Activator of Transcription 3 (STAT3) (AID 2282963); conditions: HepG2, Attagene cis-factorial STAT3 reporter transcription; actives raise or lower the signal
Sequence of Signal transducer and activator of transcription 3 (Homo sapiens) (P40763 whole entry, looked up): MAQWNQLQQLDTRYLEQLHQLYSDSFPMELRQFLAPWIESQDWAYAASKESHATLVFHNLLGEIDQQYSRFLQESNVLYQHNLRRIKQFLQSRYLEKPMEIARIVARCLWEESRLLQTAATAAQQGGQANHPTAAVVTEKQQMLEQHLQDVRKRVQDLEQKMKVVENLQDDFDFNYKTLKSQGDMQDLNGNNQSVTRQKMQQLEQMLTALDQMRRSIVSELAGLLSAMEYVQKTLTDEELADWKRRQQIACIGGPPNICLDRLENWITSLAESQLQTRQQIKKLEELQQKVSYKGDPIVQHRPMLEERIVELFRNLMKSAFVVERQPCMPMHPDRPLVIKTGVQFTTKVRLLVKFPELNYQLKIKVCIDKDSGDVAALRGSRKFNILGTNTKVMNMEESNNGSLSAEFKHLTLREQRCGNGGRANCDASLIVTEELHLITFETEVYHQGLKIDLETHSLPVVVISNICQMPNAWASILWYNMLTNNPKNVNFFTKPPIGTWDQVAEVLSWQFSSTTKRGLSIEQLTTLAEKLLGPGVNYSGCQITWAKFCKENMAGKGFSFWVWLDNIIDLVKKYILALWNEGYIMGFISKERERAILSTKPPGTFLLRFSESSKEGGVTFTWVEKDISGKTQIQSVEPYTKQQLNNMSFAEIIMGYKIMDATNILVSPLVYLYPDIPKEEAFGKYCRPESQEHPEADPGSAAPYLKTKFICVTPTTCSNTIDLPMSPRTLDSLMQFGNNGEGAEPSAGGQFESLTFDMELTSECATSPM
How it was run: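 Uses human liver HepG2 transiently carrying cis-regulated reporter transcription units. Following 24 h dosing, reporter mRNA induction was detected by RT-PCR and capillary electrophoresis, analysed bidirectionally versus DMSO.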

[7] = ATG_TA_CIS: Attagene CIS-FACTORIAL HepG2 Assay for human TA Basal Promoter (AID 2282964); conditions: HepG2 Attagene CIS-factorial TA basal promoter reporter; actives raise or lower the signal
How it was run: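 Background internal-marker endpoint from a 52-component HepG2 cis-reporter panel. Cells treated 24 h; reporter transcripts quantified via RT-PCR and CE fluorescence against DMSO baseline.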

[8] = ATG_TCF_b_cat_CIS: Attagene CIS-FACTORIAL HepG2 Assay for human T-Cell-Factor with beta-catenin (TCF/b-cat) (AID 2282965); conditions: HepG2 TCF/beta-catenin cis-reporter transcription, actives raise or lower the signal
How it was run: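 HepG2 cells transiently transfected with multiple cis-promoter-regulated reporter transcription units, so endogenous transcription factor activity is measured. Reporter mRNA read 24 hours after dosing by RT-PCR, fluorescent labelling and capillary electrophoresis; bidirectional fitting against DMSO.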

[9] = ATG_TAL_CIS: Attagene CIS-FACTORIAL HepG2 Assay for human TAL Basal Promoter (AID 2282966); conditions: HepG2 Attagene cis-factorial TAL promoter reporter; actives raise or lower the signal;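 also: background control endpoint measuring basal TAL promoter reporter mRNA not a specific factor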
How it was run: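 Transiently transfected HepG2 (cis-regulated reporter units), 24 h treatment, mRNA read by fluorescent CE after RT-PCR; bidirectional fit, DMSO baseline.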

[10] = ATG_SREBP_CIS: Attagene CIS-FACTORIAL HepG2 Assay for human Sterol Regulatory Element Binding (SREBP) (AID 2282962); conditions: HepG2 Attagene cis-factorial SREBP reporter, mRNA; actives raise or lower the signal
How it was run: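 Endogenous SREBP activity read as cis-element-driven reporter transcript in transiently transfected HepG2, 24 h post-dosing; quantified via RT-PCR plus capillary electrophoresis of fluorescent fragments. Gain or loss of signal fitted relative to DMSO baseline.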

Measured: AC50

CCC(=O)C=Cc1ccc(OC)cc1
inactive: [2] | [3] | [5] | [6] | [7] | [8] | [9]
active: [1] 26.9 µM | [4] 70.4 µM

COc1cc([N+](=O)[O-])ccc1N
inactive: [1] | [2] | [3] | [4] | [5] | [6] | [7] | [8] | [9]

CCCCC=O
active: [1] 27.2 µM
inactive: [3] | [4] | [5] | [6] | [7] | [8] | [9]

O=S(=O)(O)c1ccc2cc(O)ccc2c1
inactive: [1] | [4] | [5] | [6] | [7] | [8] | [9]

O=C(NO)c1ccccc1
inactive: [1] | [3] | [4] | [5] | [10] | [6] | [7]
active: [7] 76.7 µM | [8] 18.9 µM [middle of 4 runs] | [9] 75.5 µM [middle of 4 runs]

O=C1OC2(c3ccccc31)c1cc(I)c(O)c(I)c1Oc1c2cc(I)c(O)c1I
active: [1] 12.8 µM and 4.37 µM and 8.03 µM | [3] 34.5 µM and 28.1 µM
inactive: [3] | [4] | [5] | [10] | [7] | [8] | [9]

CCCCCCc1ccc(N)cc1
active: [8] 5.73 µM
inactive: [1] | [2] | [3] | [4] | [5] | [6] | [7] | [9]

COc1cc(OC)nc(NC(=O)NS(=O)(=O)Nc2ccccc2C(=O)N(C)C)n1
inactive: [1] | [2] | [3] | [4] | [5] | [6] | [8] | [9]

CN(C)CCOC(c1ccccc1)c1ccccc1
inactive: [3] | [4] | [5] | [6] | [8] | [9]
active: [1] 151 µM

CCCCCCCCCCCCOC(=O)c1cc(O)c(O)c(O)c1
active: [1] 2.94 µM
inactive: [2] | [3] | [4] | [5] | [7] | [8] | [9]

COc1ccc(C#N)cc1
inactive: [1] | [2] | [3] | [4] | [5] | [7] | [8] | [9]

O=C(O)C(=O)O
inactive: [1] | [4] | [5] | [10] | [6] | [8] | [9]

CN(C)c1ccc(C(=C2C=CC(=[N+](C)C)C=C2)c2ccccc2)cc1
active: [4] 1.36 µM | [5] 1.43 µM | [7] 0.752 µM | [8] 2.07 µM and 2.43 µM
inactive: [1] | [4] | [5] | [6] | [7] | [9]

CCCCC(CC)C(=O)OCCOCCOCCOCCOC(=O)C(CC)CCCC (stereo unspecified)
inactive: [2] | [3] | [4] | [5] | [6] | [7] | [8] | [9]
active: [1] 27.5 µM

CCCCCCCCCC=CCC1CC(=O)OC1=O (stereo unspecified)
active: [10] 67.9 µM
inactive: [1] | [3] | [4] | [5] | [6] | [7] | [8] | [9]

OCC1CCC(CO)CC1 (stereo unspecified)
inactive: [1] | [2] | [3] | [4] | [5] | [7] | [8] | [9]

Cc1cc(=O)oc2cc(O)ccc12
inactive: [4] | [5] | [10] | [6] | [8] | [9]
active: [1] 8.35 µM and 25.5 µM

O=C(CCCN1CCC(O)(c2ccc(Cl)cc2)CC1)c1ccc(F)cc1
active: [3] 52.4 µM | [5] 33.4 µM | [10] 5.07 µM | [6] 59.5 µM | [7] 33.4 µM | [9] 53.8 µM
inactive: [4] | [8]

O=S(=O)(O)C(F)(F)C(F)(F)C(F)(F)C(F)(F)C(F)(F)C(F)(F)C(F)(F)C(F)(F)C(F)(F)C(F)(F)F
inactive: [2] | [3] | [4] | [5] | [7] | [8] | [9]
active: [1] 83.7 µM and 40.3 µM

CC1COCc2cc3c(cc21)C(C)(C)C(C)C3(C)C (stereo unspecified)
inactive: [2] | [8]
active: [1] 1.23 µM | [3] 164 µM | [4] 73.2 µM | [5] 100 µM | [7] 168 µM | [9] 144 µM

NC(=NCCCCCCN=C(N)/N=C(\N)Nc1ccc(Cl)cc1)/N=C(\N)Nc1ccc(Cl)cc1
inactive: [1] | [4] | [5] | [10] | [7] | [8] | [9]
active: [4] 22.1 µM and 25.5 µM | [5] 159 µM and 23.3 µM | [10] 23.3 µM | [8] 23 µM and 25.4 µM | [9] 119 µM

FC(F)(F)C1(F)C(F)(F)C(F)(F)C(F)(F)C(F)(C(F)(F)F)C1(F)F (stereo unspecified)
inactive: [1] | [2] | [3] | [4] | [5] | [6] | [8] | [9]

CCCCCCCC(OC)OC
inactive: [1] | [2] | [3] | [4] | [5] | [6] | [7] | [8] | [9]

c1cnc2c(c1)ccc1cccnc12
inactive: [1] | [4] | [5] | [10] | [6] | [7] | [8] | [9]

CCCCCCCCCCCCCCC
inactive: [1] | [3] | [4] | [5] | [10] | [6] | [7] | [8] | [9]

c1cc[nH]c1
inactive: [1] | [2] | [3] | [4] | [5] | [6] | [7] | [8] | [9]

CS(=O)(=O)c1ccc([C@@H](CC2CCCC2)C(=O)Nc2cnccn2)cc1Cl
inactive: [6]
active: [1] 1.91 µM | [3] 60.2 µM | [4] 170 µM | [5] 160 µM | [10] 136 µM | [7] 100 µM | [8] 50.6 µM | [9] 148 µM

C=COC(=O)C(C)(C)CCCCCC
inactive: [2] | [3] | [4] | [5] | [6] | [7] | [8] | [9]
active: [1] 27.9 µM

Cc1[nH]nc2c1N=C(c1ccccc1Cl)c1cc([N+](=O)[O-])ccc1N2
inactive: [3] | [4] | [10] | [6] | [9]
active: [1] 3.76 µM | [5] 0.357 µM | [7] 0.288 µM | [8] 3.71 µM

Oc1cc2ccccc2cc1O
active: [2] 100 µM
inactive: [1] | [3] | [4] | [5] | [7] | [8] | [9]

— PubChem BioAssay (EPA / NIEHS)
